The results in this text go back to PubChem BioAssay AID1835 (Johns Hopkins Ion Channel Center, 2009).

Among all 2,400 compounds or so, about 750 (31%) were called active. The list shows a part of the results. A number with no mark means an inactive call.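 The calls were made as follows: active = median signal gain over dofetilide-blocked control wells reaching their mean plus 3 SD, so readout 1 at least 0; inactive = the rest.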

The target in this assay is Voltage-gated inwardly rectifying potassium channel KCNH2 (Homo sapiens) (UniProt Q12809). The assay can be described thus: hERG protection against dofetilide inhibition, confirmation, cell-based, thallium flux, duplicate retest, dofetilide IC70 (AID 1835). To be noted: hERG cell line, FluxOR thallium flux, dofetilide-blocked; at 10 µM; stronger effect = higher value.
Chain of Voltage-gated inwardly rectifying potassium channel KCNH2 (Homo sapiens) (Q12809 whole entry, looked up): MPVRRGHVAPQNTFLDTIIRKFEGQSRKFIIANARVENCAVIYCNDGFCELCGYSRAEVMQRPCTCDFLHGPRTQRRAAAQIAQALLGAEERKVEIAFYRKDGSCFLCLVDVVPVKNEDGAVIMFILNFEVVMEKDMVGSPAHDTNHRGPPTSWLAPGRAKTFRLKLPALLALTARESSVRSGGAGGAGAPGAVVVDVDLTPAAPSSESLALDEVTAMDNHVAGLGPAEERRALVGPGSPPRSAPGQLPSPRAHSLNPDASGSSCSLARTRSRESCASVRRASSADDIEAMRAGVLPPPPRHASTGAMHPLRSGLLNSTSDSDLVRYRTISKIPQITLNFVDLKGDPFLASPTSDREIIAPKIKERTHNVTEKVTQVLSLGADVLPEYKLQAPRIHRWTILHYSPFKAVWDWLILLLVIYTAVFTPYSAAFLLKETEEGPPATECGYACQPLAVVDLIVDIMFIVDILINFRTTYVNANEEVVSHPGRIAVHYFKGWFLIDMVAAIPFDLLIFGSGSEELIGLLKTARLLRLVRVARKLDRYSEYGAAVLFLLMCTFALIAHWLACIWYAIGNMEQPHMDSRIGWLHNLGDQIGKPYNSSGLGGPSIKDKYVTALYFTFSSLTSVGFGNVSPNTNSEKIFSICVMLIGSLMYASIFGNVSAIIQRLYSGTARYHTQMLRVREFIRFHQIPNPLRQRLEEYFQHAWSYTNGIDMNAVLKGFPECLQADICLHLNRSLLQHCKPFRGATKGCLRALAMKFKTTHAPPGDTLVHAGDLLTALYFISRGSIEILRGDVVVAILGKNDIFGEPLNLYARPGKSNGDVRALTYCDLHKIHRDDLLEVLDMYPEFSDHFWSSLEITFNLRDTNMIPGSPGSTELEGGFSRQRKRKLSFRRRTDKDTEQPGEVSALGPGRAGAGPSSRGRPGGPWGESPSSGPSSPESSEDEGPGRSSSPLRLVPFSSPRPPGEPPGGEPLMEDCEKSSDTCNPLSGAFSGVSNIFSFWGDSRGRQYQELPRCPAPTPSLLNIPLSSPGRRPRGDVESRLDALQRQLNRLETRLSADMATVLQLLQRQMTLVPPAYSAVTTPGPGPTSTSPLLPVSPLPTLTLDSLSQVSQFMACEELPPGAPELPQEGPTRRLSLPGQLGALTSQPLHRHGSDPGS
For the compound `CCCCCC/C(C)=C1/SC(=S)NC1=O`, the activity increase over dofetilide control, less the hit threshold is 87% (active).
In the case of `Cc1noc(C)c1-c1nnc(-c2ccc(C(F)(F)F)cc2)o1` it was -11%; in that of `CCOC(=O)Cn1cc(C=O)c2ccccc21`, -17%; in that of `O=C(NC(=S)Nc1ccc(N2CCCCC2)cc1)c1cccs1`, -2%.
Regarding `CC(=O)n1nc(-c2ccncc2)nc1SCC(=O)Nc1cccc(Cl)c1`, the activity increase over dofetilide control, less the hit threshold is -10%.
As to `O=C(O)c1ccc(Cl)cc1Nc1nc2cc(Cl)ccc2o1`, the activity increase over dofetilide control, less the hit threshold was 10% (active).
The same measure for `O=C(CSCc1cnn(-c2ccccc2)c1-n1cccc1)NCc1cccnc1`: -22%.
In the case of `O=[N+]([O-])c1cccnc1Sc1n[nH]c(-c2ccc(Cl)cc2)n1` it was -14%.
In the case of `O=C1C(=Cc2cccn2-c2ccc(O)cc2)C(=O)c2ccccc21` it was -18%.
Regarding `CCOc1cccc(C(=O)Nc2ccc3[nH]ncc3c2)c1`, the activity increase over dofetilide control, less the hit threshold is -18%.
In the case of `CCOC(=O)c1c(NS(C)(=O)=O)sc2c1CCC(C)C2` (stereo not drawn) it was 21% (active); in that of `O=C(NC(=S)Nc1cccc(Cl)c1N1CCCCC1)c1ccco1`, 52% (active).
Consider `Fc1cccc2sc(Nc3nnc(-c4ccccc4)o3)nc12`, for which the activity increase over dofetilide control, less the hit threshold is 59% (active).
In the case of `CC1(C)Cc2c(sc3[nH]c(=S)n(Cc4ccccc4)c(=O)c23)CO1` it was -10%; in that of `O=c1c2cc(Cl)ccc2nc(-c2ccc([N+](=O)[O-])cc2)n1O`, 16% (active); in that of `CC(=O)NCCc1nc2cc(NC(=O)c3ccc(Cl)cc3)ccc2n1C`, -9%.
In the case of `CCc1nc(C)ccc1OCC(=O)N1CCc2c([nH]c3ccccc23)C1c1ccccn1` (stereo not drawn) it was -24%.
The same measure for `O=C(NC(=S)N1CCCc2ccccc21)c1ccc(Br)cc1`: 32% (active); for `CC(=O)Nc1ccc(S(=O)(=O)N2CCC(NC(=O)c3ccccc3)CC2)cc1`: -17%; for `Cc1nc2n(n1)CC(O)CS2` (stereo not drawn): -14%.
In the case of `Oc1c(N=NC(=S)Nc2ccccc2F)c2ccccc2n1Cc1ccc(Cl)cc1`, the activity increase over dofetilide control, less the hit threshold is -2%.
Take `Oc1c(N=NC(=S)Nc2ccccc2F)c2ccccc2n1Cc1cccc(Cl)c1`: the activity increase over dofetilide control, less the hit threshold was -1%.
In the case of `CCN1C(=O)/C(=C/N2CCc3ccccc32)SC1=S` it was -9%.
Take `CCOC(=O)C(=CNc1ccc(N2CCOCC2)cc1)C(=O)OCC`: the activity increase over dofetilide control, less the hit threshold is 0%.
The same measure for `CCc1ccc(/C=C/C(=O)c2cc(Br)ccc(=O)c2O)cc1`: 13% (active).
The same measure for `COc1ccc2[nH]c3c(=O)n(CCN4CCOCC4)cnc3c2c1`: -14%; for `COc1ccccc1CNC(=O)CCCC(=O)n1ncc2cc(C)ccc21`: -12%; for `Cc1ccc(NC(=O)CSc2nnc(-c3cccnc3)n2-c2ccc(C)cc2)cc1`: -20%.
Consider `COC(=O)c1c(NC(=S)Nc2ccc(F)cc2[N+](=O)[O-])sc2c1CCCCC2`, for which the activity increase over dofetilide control, less the hit threshold is 11% (active).
In the case of `COc1ccc(NC(=S)NC(NC(=O)c2cccc3ccccc23)C(Cl)(Cl)Cl)c([N+](=O)[O-])c1` (stereo not drawn) it was -23%; in that of `COc1ccc(C(=O)CC(=O)C(=O)Nc2ccc(C)c(C)c2)cc1`, -3%; in that of `CCC1CCCCN1C(=S)NC(=O)c1cccc([N+](=O)[O-])c1` (stereo not drawn), 36% (active).
The same measure for `Cc1ccc(C(=O)NC(=S)Nc2ccccc2C(F)(F)F)cc1`: -6%.
The same measure for `Nc1nonc1-n1nnc(C(=O)N/N=C/c2ccccn2)c1-c1ccccc1`: -5%; for `CC(C)(C)c1ccc(C(=O)NC(=S)N2CCCC2)cc1`: -6%; for `CC1(C)CC(=O)c2c(nn(-c3ccccc3)c2-c2ccncc2)C1`: -7%.
Take `CCOc1ccc(N=Nc2cc(C(C)C)ccc2O)cc1`: the activity increase over dofetilide control, less the hit threshold was -9%.
As for `CCN(CC)C(=S)NC(=O)c1ccc(Cl)cc1Cl`, the activity increase over dofetilide control, less the hit threshold is 11% (active).
The same measure for `Cc1cccc(N(C(=O)c2csnn2)C(C(=O)NCc2ccccc2)c2ccncc2)c1` (stereo not drawn): -11%; for `COc1ccc(/C=N/NC(=O)C(=O)N2CCCC2)cc1`: -4%; for `N#Cc1ccc(-c2nc3cc(Cl)ccc3c(=O)n2O)cc1`: -4%.
In the case of `O=c1[nH]c(=O)n(CCc2ccc(F)cc2)c(O)c1C=NCc1ccc2c(c1)OCO2` it was -26%; in that of `Cc1ccc(Cn2nnc3c(=O)n(CC(=O)N4CCCc5ccccc54)cnc32)cc1`, 2% (active).
On to `O=S(=O)(Nc1nc(-c2sccc2Cl)cs1)c1cc(Cl)ccc1Cl`, for which the activity increase over dofetilide control, less the hit threshold was 73% (active).
The same measure for `CC1Oc2ccccc2N(CC(=O)N2CCCCCC2)C1=O` (stereo not drawn): -19%.
In the case of `COc1ccc(Cc2c(O)nc(SCC(C)C)[nH]c2=O)cc1` it was -18%.
As to `O=[N+]([O-])c1cc(S(=O)(=O)/N=C(/c2ccccc2)N2CCOCC2)ccc1Cl`, the activity increase over dofetilide control, less the hit threshold was -16%.
For the compound `CC(=O)Nc1ccccc1NC(=O)C/C(C)=N/NC(=O)c1ccc([N+](=O)[O-])c(Cl)c1`, the activity increase over dofetilide control, less the hit threshold is -13%.
In the case of `CCn1c(=S)[nH]c2sc3c(c2c1=O)CCCCC3` it was 107% (active); in that of `CC(C)C(=O)Nc1cccc(C(=O)Nc2ccccc2C(=O)O)c1`, -7%.
In the case of `C=C(C)Cc1c(C)nc(-c2ccccc2)[nH]c1=O` it was -19%; in that of `C=CCN(CC=C)C(=S)NC(=O)/C=C/c1ccc(OC)cc1`, 1% (active); in that of `O=C(NC(=S)Nc1ccccc1Cl)c1ccco1`, 18% (active).
The same measure for `CCNC(=O)NC1c2ccccc2CSc2ccccc21` (stereo not drawn): -19%.
On to `CCc1nc2sc3c(c2c(=S)[nH]1)CC(C)(C)OC3`, for which the activity increase over dofetilide control, less the hit threshold was -8%.
The same measure for `CCCCCCCC/C=C\CCCCCCCC(=O)O`: 22% (active).
Take `O=C1CSC(=S)N1/N=C/c1cc(Br)ccc1O`: the activity increase over dofetilide control, less the hit threshold is 7% (active).
For the compound `CCC(C)c1ccccc1NC(=O)C(C)NCCN(C)C` (stereo not drawn), the activity increase over dofetilide control, less the hit threshold was -13%.
As for `CCn1c(O)c(N=NC2=NC(=O)CS2)c2ccccc21`, the activity increase over dofetilide control, less the hit threshold was 3% (active).
The same measure for `CNc1nc(N)nc(OC(C(F)(F)F)C(F)(F)F)n1`: -24%; for `O=C1CC(C(=O)N2CCOCC2)C2(CCCCC2)O1` (stereo not drawn): -19%; for `CCCCC(CC)CNC(=O)Cn1c(=S)[nH]c2ncccc2c1=O` (stereo not drawn): -12%.
With `Cc1ccccc1NC(=O)C(=O)NNC(=O)COc1ccc2ccccc2c1`, the activity increase over dofetilide control, less the hit threshold is 48% (active).
